Experimental findings from PubChem BioAssay (NCATS) are described below.

Records with an inconclusive call do not appear. Activity calls are given as the source filed them. The call rests on the fitted dose curve; in most records, active means well fitted inhibition curve with a large enough effect; inconclusive means small, poorly fitted or top-dose-only effect; inactive means no such curve, though single readings can be large or run the other way.
On the % scale 0 is the no-effect control and ±100 the full control effect; potency means the concentration at half of the fitted maximal effect.

Chromobox protein homolog 1 (Homo sapiens), sequence (P83916 whole entry, looked up): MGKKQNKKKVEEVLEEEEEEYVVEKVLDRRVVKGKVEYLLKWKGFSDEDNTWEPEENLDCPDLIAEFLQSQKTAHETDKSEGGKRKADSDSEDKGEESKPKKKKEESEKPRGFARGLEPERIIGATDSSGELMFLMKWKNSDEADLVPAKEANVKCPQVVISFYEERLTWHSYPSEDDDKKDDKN

For this assay, the target named is Chromobox protein homolog 1 (Homo sapiens) (UniProt P83916). Description: qHTS Validation Assay for Inhibitors of HP1-beta Chromodomain Interactions with Methylated Histone Tails (AID 488953). Further: nearly all actives have a fitted effect of over 50% in size. The conditions noted are these: HP1-beta chromodomain / methylated histone peptide binding assay; series mostly up to 114 µM; activity change, negative = inhibition: at the top concentration. The text has this:
As our understanding of epigenetics expands, it is becoming clear that players in this field are potential targets for drug development. This area of epigenetic therapy has established applications for the treatment of cancer and neurological diseases. We have been involved in this field for a number of years and have performed high-throughput screens to identify the first small molecule inhibitors of protein methyltransferases. These methyltransferases target multiple substrates, and thus regulate many arms of an epigenetic pathway. The methylation of different substrates often generates docking sites for effector proteins that harbor binding domains (chromo, tudor, PHD, MBT and ANK repeats).
It has been proposed that the binding sites generated for different proteins by these post-translational modifcations mediate downstream effects on chromatin. Consistent with this theory, di- and tri-methylation of histone H3K9 facilitates the binding of heterochromatin protein HP1. The HP1 protein harbors a chromodomain that is responsible for the methyl-dependent interaction between HP1 and lysine 9 of histone H3. HP1 was first described in flies as a heterochromatin associated protein that can regulate gene silencing. It harbors a chromodomain that binds H3K9me3. In addition, it harbors a chromoshadow domain that interacts with a large number of proteins that are involved in heterochromatin formation and gene repression. There are three highly related HP1 isoforms. All three variants are associated with pericentric heterochromatin and it is not clear whether they have specific or redundant functions. MPP8 is also involved in the repression of gene in euchromatic regions (unpublished data) and like HP1 its chromodomain binds H3K9me3. MPP8 harbors an ankyrin repeat region that is likely involved in binding and recruiting interacting proteins with transcriptional repressive function, much like the chromoshadow domain of HP1 does.
We hypothesize that by inhibiting specific protein-protein interactions we will be able to develop compounds that block a single arm of an epigenetic pathway. The specificity attained by blocking a single protein-protein interaction will be far greater than that attained by blocking the enzyme that regulates one of many interactions.
Low-affinity protein-protein interactions (Kd in the single- to double-digit micromolar range) such as those discussed here have been very difficult to assay by traditional techniques such as fluorescence polarization or fluorescence resonance energy transfer. We have developed a sensitive chemiluminescence-based assay (Quinn, et al. 2009), which serves as the starting point for this project.
The following is a validation assay to identify lead compounds that can block methyl-dependent protein-protein interactions (specifically HP1-beta), which can be used as probes to analyze these methyl-driven interactions and perhaps even developed into targeted epigenetic therapies.
Assay Provider: Mark T. Bedford, MD Anderson
Screening Center PI: Austin, C.P.
Screening Center: NIH Chemical Genomics Center [NCGC]
To each well, 2 uL of HP1-beta protein (final 50 nM) and 1 uL biotinylated histone peptide trimethylated at Lys9 [b-H3(1-18)K9me3] (final 50 nM) was added in 1x PBS buffer, pH 7.4, containing 0.01% Tween-20 using a nanoliter dispenser. Formation of a protein-peptide complex proceeded at room temperature for 30 min. A Kalypsys pin-tool was employed to transfer 23 nL of library compound solution in DMSO to each well. Aurintricarboxylic acid (ATA) was used as an intraplate control with a 12-point titration in duplicate. Following a 30 min incubation of the protein-peptide complex with compounds at room temperature, a mixture of 40 ug/mL each streptavidin-coated donor and nickel chelate acceptor AlphaScreen beads (final 10 ug/mL) was added in a 1 uL dispense for a final volume of 4 uL. Plates were incubated protected from the light for 30 min at room temperature. […]
In general terms: qHTS replaces the single test concentration by a dilution series.
As for `Cc1cn([C@H]2C=C[C@@H](CO)O2)c(=O)[nH]c1=O`, the “activity change, negative = inhibition” value is -4.88% (inactive).
For the compound `CC(C)NCC(O)c1ccc(O)c(O)c1` (stereo not given), the Potency was 0.0106 µM (active).
Consider `NC12CC3CC(CC(C3)C1)C2`, for which the “activity change, negative = inhibition” value is 2.18% (inactive).
The same measure, in the same setting: the value for `N[C@@H](Cc1c[nH]c2ccc(O)cc12)C(=O)O` was 43.5% [at 57.1 µM] (inactive).
The same measure, in the same setting: to `Cc1cc(C(C)(C)C)cc(C)c1CC1=NCCN1` belongs -5.5% (inactive).
On to `Cn1ccc2cc3c(cc21)CCN3C(=O)Nc1cccnc1`, for which the Potency is 39.8 µM (active).
Consider `Nc1c2c(nc3ccccc13)CCCC2`, for which the “activity change, negative = inhibition” value is -11.1% (inactive).
The same measure, in the same setting: the value for `Cc1cc(C(C)(C)C)c(O)c(C)c1CC1=NCCN1` was -4.2% (inactive); that for `Nc1nnc(-c2cccc(Cl)c2Cl)c(N)n1` was 8.98% (inactive).
The same measure, in the same setting: the value for `COc1ccc2c(c1)c(CC(=O)O)c(C)n2C(=O)c1ccc(Cl)cc1` was 9.23% (inactive).
Take `O=C1c2c(O)ccc(O)c2C(=O)c2c(NCCNCCO)ccc(NCCNCCO)c21`: the Potency was 5.62 µM (active).
`COc1ccc(C2CNC(=O)C2)cc1OC1CCCC1` (stereo not given): the “activity change, negative = inhibition” value was 2.4% (inactive).
Regarding `CC(C)(Oc1ccc(C2CC2(Cl)Cl)cc1)C(=O)O` (stereo not given), the “activity change, negative = inhibition” value is -6.21% (inactive).
For `NCCS(=O)(=O)O`, the “activity change, negative = inhibition” value is -4.08% (inactive).
For `Clc1ccccc1C(c1ccccc1)(c1ccccc1)n1ccnc1`, the Potency is 0.0084 µM (active).
Take `CC12CC3CC(C)(C1)CC(N)(C3)C2`: the “activity change, negative = inhibition” value was -5.67% (inactive).
On to `O=C(c1ccc(OCCN2CCCCC2)cc1)c1c(-c2ccc(O)cc2)sc2cc(O)ccc12`, for which the Potency was 31.6 µM (active).
As to `O=C1N(c2ccccc2)c2ccccc2C1(Cc1ccncc1)Cc1ccncc1`, the “activity change, negative = inhibition” value was -2.13% (inactive).
In the case of `CN(C)c1nc(N(C)C)nc(N(C)C)n1`, the “activity change, negative = inhibition” value was 5.81% (inactive).
Still for that read-out and setting: to `CCC1(C)CC(=O)NC1=O` (stereo not given) belongs -6.46% (inactive); to `Nc1nc2c(ncn2COC(CO)CO)c(=O)[nH]1`, -1.04% (inactive); to `O=c1c(-c2ccc(O)cc2)coc2cc(O)cc(O)c12`, -11.9% (inactive).
Consider `COc1ccccc1N1CCN(CC(O)COc2cccc3ccccc23)CC1` (stereo not given), for which the Potency was 39.8 µM (active).
With `COc1ccccc1OCC(O)CN1CCN(CC(=O)Nc2c(C)cccc2C)CC1` (stereo not given), the “activity change, negative = inhibition” value is -14% (inactive).
As to `Clc1ccc2nsnc2c1NC1=NCCN1`, the “activity change, negative = inhibition” value is 17.8% (inactive).
With `CCCCc1oc2ccccc2c1C(=O)c1cc(I)c(OCCN(CC)CC)c(I)c1`, the Potency is 44.7 µM (active).
With `CN(C)CCOC(c1ccccc1)c1ccccc1`, the “activity change, negative = inhibition” value was -5.03% (inactive).
Still for that read-out and setting: the value for `COc1ccc2[nH]cc(CCNC(C)=O)c2c1` was 15.5% (inactive).
As to `CN1CCN(CCCN2c3ccccc3Sc3ccc(Cl)cc32)CC1`, the Potency was 31.6 µM (active).
Take `COc1cc2nc(N(C)CCCNC(=O)C3CCCO3)nc(N)c2cc1OC` (stereo not given): the “activity change, negative = inhibition” value is -8.11% (inactive).
On the same count and under the same terms, to `CC(C(=O)O)c1cccc(C(=O)c2ccccc2)c1` (stereo not given) belongs -3.76% (inactive).
As for `Cc1cn([C@H]2C[C@H](N=[N+]=[N-])[C@@H](CO)O2)c(=O)[nH]c1=O`, the “activity change, negative = inhibition” value is -1.89% (inactive).
Same read-out and setting: the value for `CS(=O)(=O)Nc1ccc([N+](=O)[O-])cc1Oc1ccccc1` was 1.85% (inactive).
On the same count and under the same terms, the value for `CN(C)CCCN1c2ccccc2CCc2ccc(Cl)cc21` was 44% [at 57.1 µM] (inactive); that for `CCOC(=O)c1ncn2c1CN(C)C(=O)c1cc(F)ccc1-2` was -6% (inactive); that for `CCCNCC(O)COc1ccccc1C(=O)CCc1ccccc1` (stereo not given) was 0.175% (inactive).
Still for that read-out and setting: the value for `NS(=O)(=O)c1cc2c(cc1Cl)NCNS2(=O)=O` was -3.44% (inactive); that for `Cn1c(=O)c2c(ncn2C)n(C)c1=O` was -5.56% (inactive).
As to `OCCN(CCO)c1nc(N2CCCCC2)c2nc(N(CCO)CCO)nc(N3CCCCC3)c2n1`, the “activity change, negative = inhibition” value was 3.76% (inactive).
Take `CCOC(=O)C(C)(C)Oc1ccc(Cl)cc1`: the “activity change, negative = inhibition” value was 57.8% [at 57.1 µM] (inactive).
